# Experimental data published in the supplement of paper PMC6555819.
# Key:
# Experiment in all cases: PBM binding z-score (relative to random genomic background probes); higher = stronger binding; sequences stand for … in GC…GCGATTGACAGCGTAGAATGAAGG
# [1] = test system: FXR:RXRa (NR concentration 270 nM, RXRa partner concentration 90 nM)
# Procedure, shortened: (§1)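 Probes were double-stranded and carried 34-nt variable regions with direct-repeat seeds, single-nucleotide variants, half-site ablations and random human genomic background sequences, printed on custom Agilent 4×180K protein-binding microarrays. Arrays were incubated 1 h with ligand-free nuclear receptor dimers in PBS pH 7.4, 2% milk, 0.02% Triton X-100, 1 mM DTT, 0.2 mg/mL BSA and 0.4 mg/ml salmon testes DNA. Antibodies against each partner (one per run) detected binding, and scanned fluorescence was regression-normalized. Binding z-scores use the random background probes as reference.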
# [2] = test system: LXRa:RXRa (NR concentration 270 nM, RXRa partner concentration 90 nM)
# Procedure, shortened: as §1
# [3] = test system: LXRa homodimer (NR concentration 270 nM)
# Procedure, shortened: as §1
# [4] = test system: LXRb:RXRa (NR concentration 270 nM, RXRa partner concentration 90 nM)
# Procedure, shortened: as §1
# [5] = test system: LXRb homodimer (NR concentration 270 nM)
# Procedure, shortened: as §1
# [6] = test system: PPARa:RXRa (NR concentration 270 nM, RXRa partner concentration 90 nM)
# Procedure, shortened: as §1
# [7] = test system: PPARg:RXRa (NR concentration 180 nM, RXRa partner concentration 90 nM)
# Procedure, shortened: as §1
# [8] = test system: PPARg:RXRa 270nM:90nM, anti-RXR (NR concentration 270 nM, RXRa partner concentration 90 nM)
# Procedure, shortened: as §1
# [9] = test system: PPARg:RXRa 30nM:10nM, anti-RXR (NR concentration 30 nM, RXRa partner concentration 10 nM)
# Procedure, shortened: as §1
# [10] = test system: PPARg:RXRa 90nM:30nM, anti-RXR (NR concentration 90 nM, RXRa partner concentration 30 nM)
# Procedure, shortened: as §1
# [11] = test system: PPARg:RXRa DBDmut IVT, anti-RXR (DBD mutation: RXRa K156A/R161A, NR concentration 270 nM, RXRa partner concentration 90 nM)
# Procedure, shortened: as §1
# [12] = test system: PPARg:RXRa IVT, anti-PPARg (NR concentration 270 nM, RXRa partner concentration 90 nM)
# Procedure, shortened: as §1
# [13] = test system: PPARg DBDmut:RXRa IVT, anti-PPARg (DBD mutation: PPARg1 K132A/R137A, NR concentration 270 nM, RXRa partner concentration 90 nM)
# Procedure, shortened: as §1
# [14] = test system: PPARg DBDmut IVT, anti-PPARg (DBD mutation: PPARg1 K132A/R137A, NR concentration 270 nM)
# Procedure, shortened: as §1
# [15] = test system: PPARg homodimer (NR concentration 180 nM)
# Procedure, shortened: as §1
# [16] = test system: PXR:RXRa (NR concentration 270 nM, RXRa partner concentration 90 nM)
# Procedure, shortened: as §1
# [17] = test system: PXR homodimer (NR concentration 270 nM)
# Procedure, shortened: as §1
# [18] = test system: RARa:RXR (NR concentration 270 nM, RXRa partner concentration 90 nM)
# Procedure, shortened: as §1
# [19] = test system: RARa homodimer (NR concentration 270 nM)
# Procedure, shortened: as §1
# [20] = test system: RARb:RXRa (NR concentration 270 nM, RXRa partner concentration 90 nM)
# Procedure, shortened: as §1
Sequence,PBM binding z-score [1],PBM binding z-score [2],PBM binding z-score [3],PBM binding z-score [4],PBM binding z-score [5],PBM binding z-score [6],PBM binding z-score [7],PBM binding z-score [8],PBM binding z-score [9],PBM binding z-score [10],PBM binding z-score [11],PBM binding z-score [12],PBM binding z-score [13],PBM binding z-score [14],PBM binding z-score [15],PBM binding z-score [16],PBM binding z-score [17],PBM binding z-score [18],PBM binding z-score [19],PBM binding z-score [20]
TCTAGCAGGCCAGGGGGTCACTCAAGAGGTACGG,3.31,3.16,0.394,5.14,4.6,4.64,2.95,4.66,3.29,4.43,1.72,3.02,2.08,1.84,2.2,4.43,0.579,5.03,0.104,3.16
CCGACTGGGGCAGAAAAGTTACCATACCATCCGG,-0.281,-0.694,-0.371,-0.55,-1.1,-0.413,0.56,-0.294,-0.571,-0.517,1.36,0.746,-1.85,-1.61,0.0393,-0.593,-0.395,-0.848,0.0243,-0.0999
GCTGCTAGGTCAGGTTGGTCAGCTATCGGGTACG,1.38,0.811,-0.13,0.574,-0.138,1.42,0.304,1.19,-0.614,0.562,2.93,2.58,-0.776,-0.675,1.22,0.328,-0.458,0.73,-0.348,3.46
CGTCCAAGGTCAAAGGAGGTCAGTGAAGACAGAT,7.79,7.44,4.18,5.88,1.51,6.08,5.84,5.46,2.75,4.81,3.19,4.71,0.585,-0.349,3.39,6.84,3.62,5.79,0.875,5.6
TCATATAGGTAATCCAGGTGAAAGTCGGCATCTA,1.03,1.21,0.37,0.829,0.397,2.4,1.87,2.9,4.14,3.53,4.8,4.82,1.66,1.21,1.69,0.657,0.114,1.28,0.866,0.724
ATTCAAAGTTCAGGACGAGGTAACGTAAAGCACG,4.14,4.12,1.92,2.22,1.06,3.21,2.19,2.41,1.01,1.54,-0.268,1.33,1.03,0.76,1.93,2.95,1.44,3.01,0.385,4.19
AATACAGGGTCACTAGGCCTGAGTAGGTACGAAT,6.29,4.71,0.651,3.72,0.544,5.53,6.71,5.29,2.26,4.42,2.96,4.76,1.25,1.34,2.04,2.85,0.251,3.86,0.431,4.06
CGAACTAGGTCATCCAGGACGGTGAATACATTGA,4.05,2.29,0.0785,1.64,-0.427,4.85,7.27,6.3,3.61,5.41,7.81,8.21,2.02,0.711,0.484,1.5,0.391,2.02,0.0502,3.78
GCTGCTAGGTCAACTGATGATCAGCTAAAGCTCG,3.88,2.96,-0.334,2.02,0.0909,3.68,2.88,3.19,0.694,2.07,4.79,4.29,-0.231,0.333,1.28,1.34,-0.82,2.48,-0.292,4.25
CCGACTGGAGCAAGGTTACCATAACGCACAGCCA,-0.0203,0.559,0.116,0.511,-0.797,1.01,1.3,1.66,0.181,0.892,1.3,0.76,-0.802,-0.726,0.608,0.248,-0.0714,0.527,-0.0817,0.876
GCTACAGGGTCAAGGCCAGAGTACGCGTATTGAT,6.86,3.95,-0.363,3.53,-0.375,5.71,5.03,4.94,1.93,3.59,2.54,3.15,-0.313,0.11,2.84,4,0.0658,4.7,0.58,4.59
CAAACTAGGTCACGGGAAGGTCAAAGTCCGCATG,6.63,5.83,4.52,5.56,0.929,6.51,10.1,7.81,6.78,7.95,8.72,9.17,2.85,3.73,5.61,5.97,1.41,7.17,1.78,5.43
ATATGTAGGTTTAGGGTCATTCAGGTTGGTTCGC,4.11,3.91,1.71,3.97,1.36,4.59,5.96,6.54,4.91,6.7,2.89,3.81,1.35,1.25,2.95,5.07,4.08,4.48,2.17,2.79
GCTTACGGGGCAAAGGTTATAGCATGAATAGAAT,2.32,2.71,0.016,3.48,0.208,5.38,8.91,8.3,7.37,9.06,3.33,4.27,0.825,1.35,2.67,2.99,0.0717,4.63,0.155,2.32
CCAGACAGGAGAAAGGTAACTCAGTCTGGTACGC,-0.00582,-0.0922,-0.373,-0.0883,-0.51,0.347,0.817,1.46,0.169,0.958,0.0518,-0.161,-0.761,-0.621,0.229,-0.00799,0.153,0.168,0.262,0.234
